# “And” between values parts separate entries of the source, which are not always exact repeats. Equal entries are not always repeated. Records with an inconclusive call do not appear. The source made the active and inactive calls. Calls come from the whole dose curve; as a rule, active = well fitted activation curve with a large enough effect; inconclusive = small, poorly fitted or top-dose-only effect; inactive = no such curve, though single readings can be large or run the other way.
# Target: Cellular tumor antigen p53 (Homo sapiens) (UniProt P04637)
# Sequence (P04637 whole entry, looked up): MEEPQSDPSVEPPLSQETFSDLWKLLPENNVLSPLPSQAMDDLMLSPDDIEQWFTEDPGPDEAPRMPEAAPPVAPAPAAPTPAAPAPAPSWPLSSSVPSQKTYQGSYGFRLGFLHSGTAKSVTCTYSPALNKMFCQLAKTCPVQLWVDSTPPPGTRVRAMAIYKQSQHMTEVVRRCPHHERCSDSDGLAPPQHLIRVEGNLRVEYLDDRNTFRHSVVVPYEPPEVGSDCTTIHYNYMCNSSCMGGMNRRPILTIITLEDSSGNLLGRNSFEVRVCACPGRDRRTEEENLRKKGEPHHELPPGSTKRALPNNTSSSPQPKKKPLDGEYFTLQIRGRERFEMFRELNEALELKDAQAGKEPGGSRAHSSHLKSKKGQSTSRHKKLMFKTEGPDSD
# Experiment: Primary qHTS for small molecule compounds that upregulate eGFP-tagged delta133p53alpha (in N-terminal) cells. (AID 2060322); note: nearly all actives have a fitted effect of over 75% in size;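 for activation: series mostly up to about 56 µM; 0% = DMSO vehicle and 100% = reference activator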
# Settings: NCI-H358 eGFP-delta133p53alpha fluorescence, 24 h; activation: hits give high values
# Method in brief: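 NCI-H358 cells pre-induced 24 h with 10 ng/ml doxycycline to express N-terminal eGFP-delta133p53alpha, then dosed 24 h at 37C without doxycycline; fixed, Hoechst-stained, GFP intensity by laser scanning cytometry, normalized to DMSO (0%) and 57.5 uM 5-azacytidine (100%).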
# Potency is the fitted concentration of half-maximal effect.
Structure (SMILES),activation,Potency
COc1cc2cc(c1Cl)N(C)C(=O)C[C@H](OC(=O)C(C)C)[C@]1(C)O[C@H]1[C@H](C)[C@@H]1C[C@@](O)(NC(=O)O1)[C@H](OC)C=CC=C(C)C2,0.447% (inactive),
CCC1(CC)C(=O)C=CNC1=O,-17.5% (inactive),
Cc1nc(-c2ccc(-c3ccc(C(=O)N4CCc5cc6c(cc54)C4(CCN(C)CC4)CO6)cc3)c(C)c2)no1,-21.1% (inactive),
COc1cccc([C@@]2(O)CCCC[C@@H]2CN(C)C)c1,13.4% (inactive),
S=C(SSC(=S)N1CCCCC1)N1CCCCC1,-16.7% (inactive),
CC1=C2[C@H]3OC(=O)[C@@H](C)[C@@H]3CC[C@@]2(C)C=CC1=O,11.7% (inactive),
C[C@@H]1[C@@H](CC(C[C@H]2O[C@@H]3O[C@]4(C)CC[C@@H]5[C@H](C)CC[C@@H]([C@H]2C)[C@@]35OO4)C[S+](=O)([O-])c2ccc(COC(=O)N(C)C)cc2)O[C@@H]2O[C@]3(C)CC[C@H]4[C@H](C)CC[C@@H]1[C@@]24OO3 (stereo partly drawn),8.23% (inactive),
O=C(CCCCl)c1ccc(F)cc1,-10.9% (inactive),
Sc1ccccc1Cl,-0.837% (inactive),
CC[C@@H](CO)NC(=O)[C@@H]1C=C2c3cccc4c3c(cn4C)C[C@H]2N(C)C1,-3.95% (inactive) and -69.3% (inactive),
Cc1ccc(Cl)c(O)c1,5.08% (inactive),
C[C@]12CCC(=O)C(O)=C1CC[C@@H]1[C@H]3CCC(=O)[C@@]3(C)CC[C@@H]12,-8.48% (inactive),
CC(C)(C)C(O)C(Oc1ccc(Cl)cc1)n1cncn1 (stereo not drawn),10.7% (inactive),
CNC(C)(C)Cc1ccccc1,-3.35% (inactive),
O=C(O)c1ccc(=O)[nH]c1,11.9% (inactive),
C[C@@H]1CC[C@@]2(OC1)O[C@H]1C[C@H]3[C@@H]4CC=C5C[C@@H](O[C@@H]6O[C@H](CO)[C@@H](O[C@@H]7O[C@@H](C)[C@H](O)[C@@H](O)[C@@H]7O)[C@H](O)[C@@H]6O[C@@H]6O[C@@H](C)[C@H](O)[C@@H](O)[C@@H]6O)CC[C@]5(C)[C@@H]4CC[C@]3(C)[C@@H]1[C@H]2C,15.2% (inactive),
NC1=NC(=O)C(c2ccccc2)O1 (stereo not drawn),0.565% (inactive),
COP(=O)(OC)C(O)C(Cl)(Cl)Cl (stereo not drawn),-2.51% (inactive),
C[N+]1(CCF)[C@@H]2CC[C@H]1CC(OC(=O)C(O)(c1ccccc1)c1ccccc1)C2 (stereo partly drawn),5.08% (inactive),

Structure (SMILES),activation,Potency
CC1N=C(N)OC1c1ccccc1 (stereo not drawn),-17.5% (inactive),
Oc1cc(Cl)ccc1Oc1ccc(Cl)cc1Cl,,51.4 µM (active)
CC(C)(N)Cc1ccccc1Cl,10.7% (inactive),
O=c1oc2ccccc2c(O)c1Cc1c(O)c2ccccc2oc1=O,,17.4 µM (active)
COc1ccc2c3c1O[C@H]1[C@H](O)CC[C@H]4[C@@H](C2)N(C)CC[C@@]341,16.4% (inactive),
CC1OC(C)OC(C)O1 (stereo not drawn),6.21% (inactive),
NCc1cccnc1,6.21% (inactive),
O=c1n(Cl)c(=O)n(Cl)c(=O)n1Cl,6.21% (inactive),
C[C@]12CCC(=O)C=C1CC[C@@H]1[C@@H]2CC[C@]2(C)C(=O)CC[C@@H]12,7.34% (inactive),
COC(=O)[C@@H](N)CCCN/C(N)=N/[N+](=O)[O-],-1.69% (inactive),
NC(=O)OCCCc1ccccc1,-0.565% (inactive),
CCOCCOC(C)=O,-27.7% (inactive),
C[C@@H]1CN(C2CCC(C#N)(c3ccc(F)cc3)CC2)CC[C@]1(C(=O)O)c1ccccc1 (stereo partly drawn),10.7% (inactive),
CCNc1nc(Cl)nc(NCC)n1,8.37% (inactive),
CN1C(=O)NC(=O)C(C)(C2=CCCCC2)C1=O (stereo not drawn),3.35% (inactive),
O=[N+]([O-])c1cc([N+](=O)[O-])c2ccccc2c1,-5.02% (inactive),
CCN(CC)CCc1c[nH]c2ccccc12,-8.47% (inactive),
C[C@H]1CCCC=CC2C[C@H](O)C[C@@H]2[C@H](O)C=CC(=O)O1 (stereo partly drawn),23.5% (inactive),
COc1ccc2[nH]cc(CCN(C(C)C)C(C)C)c2c1,23.2% (inactive),

# Source: PubChem BioAssay (NCATS)
